Data reported in PubChem BioAssay AID540275 (National Center for Advancing Translational Sciences (NCATS), 2011).
Among all 320,000 compounds or so, about 620 (0.19%) were called active. Roughly 6% stayed inconclusive and do not appear here. The sample as a whole holds a higher share of actives than the screen did. Values without a mark were called inactive. Cut-off read from the data, not from the text of the source: active = activation above about 80%; inconclusive = between about 30% and that limit; inactive = weaker than that.

The molecules below were run against Transient receptor potential cation channel subfamily V member 1 (Homo sapiens) (UniProt Q8NER1) (assay: HTS Assay for Compounds that Act as Agonists of the Vanilloid Receptor 1). Settings: TRPV1-expressing cells, Fluo-8 calcium influx, agonist mode; at 8.33 µM; stronger effect = higher value.
Chain of Transient receptor potential cation channel subfamily V member 1 (Homo sapiens) (Q8NER1 whole entry, looked up): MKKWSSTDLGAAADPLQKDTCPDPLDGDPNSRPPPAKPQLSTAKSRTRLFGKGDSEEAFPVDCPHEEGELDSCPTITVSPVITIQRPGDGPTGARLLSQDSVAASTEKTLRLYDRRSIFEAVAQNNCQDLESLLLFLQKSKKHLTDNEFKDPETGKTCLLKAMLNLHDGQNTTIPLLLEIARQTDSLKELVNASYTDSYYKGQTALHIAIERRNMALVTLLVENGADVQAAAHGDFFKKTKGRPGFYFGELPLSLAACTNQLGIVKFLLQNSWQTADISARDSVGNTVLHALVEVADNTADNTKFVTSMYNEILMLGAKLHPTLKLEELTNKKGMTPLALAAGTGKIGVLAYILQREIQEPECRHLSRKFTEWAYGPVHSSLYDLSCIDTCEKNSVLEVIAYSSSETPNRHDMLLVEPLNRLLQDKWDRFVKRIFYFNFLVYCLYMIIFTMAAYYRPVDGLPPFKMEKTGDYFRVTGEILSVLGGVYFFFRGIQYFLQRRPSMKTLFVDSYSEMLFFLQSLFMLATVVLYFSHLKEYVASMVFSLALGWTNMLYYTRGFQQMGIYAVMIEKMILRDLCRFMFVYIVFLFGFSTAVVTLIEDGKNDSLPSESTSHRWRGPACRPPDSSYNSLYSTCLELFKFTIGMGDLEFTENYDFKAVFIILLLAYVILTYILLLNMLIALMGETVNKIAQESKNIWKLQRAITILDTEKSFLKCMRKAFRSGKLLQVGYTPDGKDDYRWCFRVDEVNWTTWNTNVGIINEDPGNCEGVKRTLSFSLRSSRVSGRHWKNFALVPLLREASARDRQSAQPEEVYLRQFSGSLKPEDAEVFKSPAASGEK
Description: The transient receptor potential ion channel, family V, number 1, (TRPV1) is one of the most important molecular transducers of painful stimuli and a potential target for analgesic drug development. Although recent clinical trials with orthosteric antagonists have not produced a successful drug because of a hyperthermia side effect and their tendency to block thermal noxious pain, this ion channel is undeniably well placed in the pain pathway, and the idea of blocking pain signals before they enter the CNS is an excellent concept and of proven efficacy when TRPV1 agonists are used. We propose a new approach involving allosteric modulation to impose an activity-dependent constraint within the context of inflammation and tissue damage that would alter the responsiveness of the channel in a way that an orthosteric vanilloid antagonist cannot achieve. We believe that the allosteric modulator approach has not been explored for this target. The main goal of this proposal is to identify additional, new, potent allosteric modulators of TRPV1 that can be used to investigate TRPV1 function. Our recent report provides evidence of proof of concept, but the compounds are just at the edge of utility in terms of potency. […] The question of whether they can be used as analgesic agents is complex, but if suitable compounds are identified then testing for analgesic properties will be conducted. NIH Chemical Genomics Center [NCGC] NIH Molecular Libraries Probe Centers Network [MLPCN] MLPCN Grant: MH089480-1A1 Assay Submitter (PI): Michael Iadarola, National Institute of Dental and Cranofacial Research
Upon TRPV1 activation in TRPV1 cells, the channel opens and extracellular cations flow through the channel into the cytosol. A calcium binding dye (Fluo-8) becomes fluorescent when bound to calcium. This dye is pre-loaded into cells and is used as a marker for calcium influx. The amount of accumulated calcium is precisely quantified using the FDSS kinetic reader and the calcium dye. For the HTS assay, freshly prepared cells are plated at a density of 2000/well in 3 ul medium in 1536-well plates and cultured overnight at 35.5C. Cells will be loaded with 1 ul of the homogeneous calcium dye (ABD Bioquest) at room temperature for 40 to 90 minutes. Plates will be loaded into the FDSS kinetic reader and a 1 sec / cycle for 10 second baseline signal will be measured. Compound library will then be added with a pintool at 23 nl and measured kinetically for 3 minutes. This portion of the read is considered the agonist portion of the screen. Following the 3 minutes of incubation, an on board pipettor will deliver 1 ul of capsaicin for a final concentration equal to the EC20. Signal will be measured kinetically for an additional 2 minutes. This portion of the read is considered the allosteric enhancer portion of the screen. The FDSS reader has a standard filter set capable of measuring calcium bound Fluo-8 (ex=480 and em=520 nm).
Note: 0% is about no effect.

| Compound | activation |
| --- | --- |
| O=C(NC1Cc2ccccc2C1)c1cc(COc2cccc(C(F)(F)F)c2)on1 | 3.63% |
| COc1ccc(S(=O)(=O)Nc2cccc3cccnc23)c(N)c1 | 7.86% |
| COc1ccccc1CNS(=O)(=O)c1cc(C(=O)NCc2ccccn2)c(Cl)cc1Cl | -2.79% |
| CN(C(=O)COC(=O)Cn1cnc2c1c(=O)n(C)c(=O)n2C)C1(C#N)CCCCC1 | -2.27% |
| Cc1csc(NC(=O)C2CCN(S(=O)(=O)c3ccccc3)CC2)n1 | 0.443% |
| CCN(CC(=O)Nc1ccccc1OC)C(=O)CC1CC2CCC1C2 (centres undefined) | 23.5% |
| COc1ccc(S(=O)(=O)N2CCOCC2)cc1NC(=O)Cc1coc2cc(C)ccc12 | -0.0282% |
| O=C(OCC(=O)N1CCN(C(=O)c2ccco2)CC1)c1ccc(Cl)c(Cl)c1 | 2.6% |
| COC(=O)[C@]1(C)CCC[C@@]2(C)C3CC[C@]4(OC(C)=O)C[C@@]3(CCC21)CC4=NO (some centres undefined) | 19.3% |
| C=CCOc1ccc(/C=C/C(=O)OCC(=O)NC(C)c2ccc(F)cc2)cc1 (centres undefined) | 0.454% |
| CCCN(CC(=O)Nc1ccccc1C)C(=O)c1ccc2[nH]c3c(c2c1)CC(C)CC3 (centres undefined) | 3.39% |
| CN1CCN(S(=O)(=O)c2ccc(N3CCN(c4ccccc4O)CC3)c([N+](=O)[O-])c2)CC1 | 4.24% |
| CCOc1ccc(CCNC(=O)COC(=O)c2c(OC)cccc2OC)cc1OCC | -2.55% |
| COc1ccc(NS(=O)(=O)c2cc(NC(=O)COc3ccccc3F)ccc2OC)cc1 | 0.255% |
| COc1cccc(N2CCN(CC(=O)Nc3ccnn3C3CCCC3)CC2)c1 | 1.23% |
| Oc1ccc(Cl)cc1C1C=C(c2ccc3c(c2)OCO3)NC(c2ccc(F)c(Br)c2)N1 (centres undefined) | 6.1% |
| COc1cccc(-n2c(SCC(=O)NC3CCS(=O)(=O)C3)nc3ccccc3c2=O)c1 (centres undefined) | -0.844% |
| Cc1ccc2nc(-c3ccncc3)cc(C(=O)Nc3ccc4c(c3)OCCO4)c2c1 | -2.26% |
| COc1ccc(C(=O)N2CCN(c3ncccn3)CC2)cc1S(=O)(=O)N1CCOCC1 | 4.11% |
| CCOc1ccc(OCC(=O)OC(C)C(=O)NC2CCCCC2C)cc1 (centres undefined) | 11.7% |
| Cn1cccc1-c1nc2ccccc2n1C | -1.64% |
| Cc1ccc(S(=O)(=O)NCCC(c2ccccc2)c2ccccc2)cc1C(=O)O | -2.84% |
| CCN(c1ccccc1)S(=O)(=O)c1cccc(C(=O)NCc2ccccc2CN2CCOCC2)c1 | 10.7% |

| Compound | activation |
| --- | --- |
| C/C(=N\NC(=S)Nc1ccc(C)cc1)c1cc2ccccc2o1 | 4.04% |
| COc1ccccc1C(CNC(=O)c1cccc(S(=O)(=O)Nc2ccc(F)cc2)c1)N(C)C (centres undefined) | 1.81% |
| COc1ccc(-c2c(-c3cc(OC)cc(OC)c3)n(C)c3ccc(-c4ccn[nH]4)cc23)cc1 | -1.55% |
| COc1cc(C(=O)OCC(=O)NC23CC4CC(CC(C4)C2)C3)cc(OC)c1OC | 21.9% |
| CCOc1ccc(CCNC(=O)Nc2ccccc2)cc1OCC | 91.3% (active) |
| O=C(c1cc2cc(Br)cc(Br)c2oc1=O)N1CCOCC1 | 87.7% (active) |
| Cc1cc2nc3c(=O)n(Cc4ccccc4)c(=O)[nH]c3nc2cc1N | 90.7% (active) |
| CCOc1cc(NC(=O)Nc2ccccc2)c(OCC)cc1NC(=O)CC | 3.84% |
| CN(CC(=O)Nc1ccc(Cl)cc1)C(=O)c1ccc(COc2ccccc2)cc1 | 3.35% |
| Cc1c(/C=N\NC(=O)c2cc3ccccc3o2)c2ccccc2n1C | -1.62% |
| CC(C)n1ncc2c(C(=O)NCc3ccccc3CN(C)C)cc(C3CC3)nc21 | 1.42% |
| Cc1ccc(C2=NN(C)c3nc4ccccc4n3C2)cc1 | 84.2% (active) |
| O=C(CSc1nnc(CN2CCCC2)n1-c1ccc(F)cc1)c1ccc2c(c1)OCO2 | 4.88% |
| O=C(/C=C/c1ccc(Cl)c([N+](=O)[O-])c1)c1cccnc1 | -3.27% |
| S=C(NNC(=S)NC1CC2C=CC1C2)NC1CC2C=CC1C2 (centres undefined) | 1.8% |
| CCCCN(C(=O)c1ccc2ccccc2c1)c1c(N)n(CCCC)c(=O)[nH]c1=O | -2.14% |
| O=S(=O)(c1cccs1)N1CCN(CCOc2ccccc2)CC1 | 10.7% |
| CCCC(NCC(=O)Nc1ccccc1C(=O)NC1CC1)c1ccccc1 (centres undefined) | 21.8% |
| C[C@H](NC(=O)c1[nH]cnc1C(=O)Nc1nccs1)c1ccccc1 | 3.08% |
| CCOC(=O)[C@@H]1[C@H]2COc3cc(OC)ccc3[C@@H]2N2C(=O)N(c3cccc(C)c3)C(=O)[C@@]12C | 2.6% |
| O=S(=O)(Nc1ccc2nc(N3CCOCC3)sc2c1)c1ccccc1 | -3.63% |
| CN(CC(=O)NC1CCN(Cc2ccccc2)CC1)S(=O)(=O)c1ccc(Cl)s1 | 7.2% |
| CN(C)CCOc1ccc(Cl)cc1C(C)(C)C | 10.6% |

| Compound | activation |
| --- | --- |
| Cc1ccccc1S(=O)(=O)N1[C@@H](c2cccc(Cl)c2)C(C(=O)O)=CC[C@H]1c1ccc(Cl)cc1 | -4.35% |
| COc1cc(C(=O)NNC(=O)CN2C(=O)NC3(CCCC3)C2=O)cc(OC)c1OC | -0.801% |
| COc1ccc(C2=NN(C(=O)CSc3nnnn3C)C(c3ccco3)C2)cc1 (centres undefined) | -0.899% |
| COc1cccc2cc(C(C)N(CCCN3CCOCC3)C(=O)Nc3ccc(Cl)cc3)oc12 (centres undefined) | 85.6% (active) |
| Cc1ccc(C(=O)CN2C(=O)NC3(CCOc4ccccc43)C2=O)s1 (centres undefined) | -5.77% |
| Cc1ccc(C(CC(=O)O)NC(=O)c2ccc(S(=O)(=O)N3CCCC3)cc2)cc1 (centres undefined) | -0.421% |
| N#Cc1nc(-c2cccc3ccccc23)oc1N | -1.65% |
| O=C(O)/C=C/c1cn(Cc2ccccc2)nc1-c1cccs1 | 2.25% |
| COc1ccc(-c2csc(Cc3nc(O)cs3)n2)cc1 | 4.2% |
| CCCn1c(N)c(N(CCOC)C(=O)C2CCCC2)c(=O)[nH]c1=O | 1.46% |
| CCOC(=O)c1sc(N)c(C#N)c1COC(=O)C1=COCCO1 | -7.68% |
| O=C(NC1CC1)c1ccc(-c2ccccc2)cc1 | 83% (active) |
| Cc1cccc(N2C(=O)c3ccc(C(=O)Nc4cccc(C(=O)O)c4)cc3C2=O)c1 | -0.654% |
| CN1CCN(c2ccc(NC(=O)c3cc(Cl)c4c(c3)OCCO4)cc2)CC1 | -4.8% |
| CCOC(=O)c1ccccc1NC(=O)COC(=O)C(Cc1c[nH]c2ccccc12)NC(C)=O (centres undefined) | 17.5% |
| O=C(CNS(=O)(=O)c1ccc2c(c1)OCCCO2)N1CCN(c2ccc(F)cc2)CC1 | -2.51% |
| CC1(C)O[C@@H]2[C@H](O1)[C@@H](COS(=O)(=O)O)O[C@H]2n1ccc(=O)[nH]c1=O | -5.53% |
| O=S(=O)(Nc1cccc2cccnc12)c1cccc2cccnc12 | 3.75% |
| N#Cc1ccc(OCC(=O)NC(=O)NC2CCS(=O)(=O)C2)cc1 (centres undefined) | -0.359% |
| CCCN(CC(=O)NC(=O)NC1CCCCC1)CC(=O)Nc1cc(Cl)ccc1Cl | 3.99% |
| Cc1cccn2c(=O)c3cc(C(=O)NCC4CCCO4)c(=N)n(Cc4ccc(F)cc4)c3nc12 (centres undefined) | 84.1% (active) |
| O=C(CSc1ncnc2sccc12)N1CCN(C(=O)c2cccs2)CC1 | 0.688% |
| Cc1nc(SCC(=O)NC2CCCCC2C)c(C#N)c(C)c1C (centres undefined) | 11% |

| Compound | activation |
| --- | --- |
| CC(NC(=O)COC(=O)c1cc(=O)[nH]c2ccccc12)c1ccccc1 (centres undefined) | 3.95% |
| O=C(NCCc1ccc(F)cc1)c1ccc(S(=O)(=O)N2CCCCC2)cc1 | 28.8% |
| Cc1csc(=O)n1CCC(=O)OCC(=O)NNC(=O)c1ccc(Br)cc1 | 2.91% |
| COc1cc2ccccc2cc1C(=O)N1CCOCC1 | -0.849% |
| COc1ccc(CNC(=O)COc2ccccc2C(=O)c2cnn(-c3ccccc3)c2)cc1OC | 11.4% |
| COc1ccc(C(=O)OCC(=O)c2cc(C)n(CC3CCCO3)c2C)cc1[N+](=O)[O-] (centres undefined) | -3.97% |
| CCCCN(CC(=O)Nc1cccc(S(=O)(=O)N2CCCC2)c1)Cc1nc2ccccc2c(=O)[nH]1 | 26.8% |
| COc1cccc(C(=O)Nc2nc3ccc(S(C)(=O)=O)cc3s2)c1 | -1.41% |
| Cc1ccc(C(=O)OCC(=O)Nc2ccc(Cl)cn2)cc1S(=O)(=O)N1CCOCC1 | 7.43% |
| COc1ccc([C@H]2CC(=O)C=C(/C=C/c3ccc(Cl)cc3)C2)cc1 | 6.1% |
| COc1ccc(NC(=O)Cn2cc(C(=O)c3ccncc3)c(=O)c3cc(C)ccc32)cc1Cl | 3.63% |
| O=C(COc1ccccc1Cl)N1N=C(c2cccs2)CC1c1ccco1 (centres undefined) | 17.2% |
| CC(C)(C)c1ccc(NC(=O)NCc2ccco2)cc1 | 89.3% (active) |
| C=C1CCC(N(O)c2cc(C)on2)C(=C)CCC2C1CC2(C)C (centres undefined) | 13.2% |
| Cc1ccc(NC(=O)c2cccc(S(=O)(=O)N3CCCc4ccccc43)c2)nc1 | 21.4% |
| COc1cccc(NC(=S)NCCCN2CCOCC2)c1 | -6.52% |
| COc1ccc(S(=O)(=O)N2CCN(CC(=O)N3c4ccccc4CC3C)CC2)cc1OC (centres undefined) | -0.777% |
| COC(=O)c1ccc(CSc2ccc(S(=O)(=O)N3CCCCC3)cn2)cc1 | 6.26% |
| CCCCn1c(N)c(N(CCC(C)C)C(=O)COC(=O)c2cccnc2OCC)c(=O)[nH]c1=O | 1.64% |
| O=C(NCC(=O)N1CCCCCCC1)c1ccccc1Cl | 4.74% |
